From paper PMC12136788
Over roughly 24,000 sequences, “enrichment r” has its median near 0.99; the highest 2% begin near 3.7. The list is a sample of the results.

T1: UNK ZnF1-3 (human, UniProt Q9C0B0 31-174)
T1 sequence: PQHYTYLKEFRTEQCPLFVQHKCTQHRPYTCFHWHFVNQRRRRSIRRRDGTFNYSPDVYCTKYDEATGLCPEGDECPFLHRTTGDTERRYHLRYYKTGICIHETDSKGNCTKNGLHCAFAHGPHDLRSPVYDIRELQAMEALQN

B1: chr4:17845017:17845018:+_ENSG00000109805_ENST00000514176|hu_mus|hu_hu_hu_mus_False|1_58 (ssRNA)
RNA: GGGAGUUCUACAGUCCGACGAUCGCUCUCUUAACUUGUAUCUUCAUUAAGGAACUCUGCAAGGUUAAGUUUACUUUUUCUAGUGCUAGCUGUUUUGGCUCGUCUGGGUAAUCUCAUCUUCAUUUCUGAUGGUGGUUUGGAACUCAACAGAGGAUUGAGCAUCA
B2: chr6:146524949:146524950:-_ENSMUSG00000040250_ENSMUST00000032427|mus_hu|FALSE|FALSE (ssRNA)
RNA: GGGAGUUCUACAGUCCGACGAUCCUGCCUGCAAGAUUCUGCCAUAUAAGGGCAGUGAUCCACAACAAACACUGUUUUAUGAGAUUCAGAAAAAAUCUUCAUUUUGUUUUAACUUUCGUGCCUGGUCCUGCAGUGAAAACGAACCAACAGAGGAUUGAGCAUCA
B3: chr17:73774127:73774128:-_ENSG00000132475_ENST00000254810|hu_mus|motif|central (ssRNA)
RNA: GGGAGUUCUACAGUCCGACGAUCUGACAAGACUCCCCACCACUUGUGAAUGUAAAACAUUUAAUUUAAAAAUGUUGAACACGGCAAUAUAUAAAAUAGCUAUUAUAAAUGCACAUAGUGUAUUCUAUAGCUGCCAGGUUUACUCAACAGAGGAUUGAGCAUCA
B4: chr9:95013113:95013114:-_ENSG00000196305_ENST00000443024|hu_hu|hu_hu_hu_mus_False|68_108 (ssRNA)
RNA: GGGAGUUCUACAGUCCGACGAUCCUCAGUGAGAAAAGGCGUGUAAGGGGCCAUCAGUCUGCACAGAGAAAGCAGAACACUGAACAGUGUCUCCAGAGCCAUGACACAGUCUUCCACCCCACUCUCACCCUUUAACCUCCUCCUCAACAGAGGAUUGAGCAUCA
B5: chr8:41367971:41367972:+_ENSG00000147533_ENST00000520817|hu_hu|motif|central (ssRNA)
RNA: GGGAGUUCUACAGUCCGACGAUCAAUAUACAGUAUUAUUCCUAUCAAAUUUUUUUCUCAUAAGUUAUAUUUAUAACAAAACGGUAAUUAAAAUAUUUUUUAUACCUGCUUAUUCCAUAUCCAGGGACACAGCGGGAACAUUUACAACAGAGGAUUGAGCAUCA
B6: chr4:4237396:4237397:-_ENSG00000132406_ENST00000382753|hu_hu|motif|central (ssRNA)
RNA: GGGAGUUCUACAGUCCGACGAUCUAAAACUUCACAUUAGGAAAUGCUAAAAACCCAGUAAUGUACAUAAUGAUAAAAUCGGAAGUGAUGAGAAAACAUAAAAUAUUUUCAUUUGGUCCUGUCACCUAACAAAACUAUCAUAAACAACAGAGGAUUGAGCAUCA
B7: chr18:77696836:77696837:-_ENSMUSG00000025427_ENSMUST00000026494|mus_hu|FALSE|FALSE (ssRNA)
RNA: GGGAGUUCUACAGUCCGACGAUCCCUCAGAGGAUACCGGCUGGGUGGGCUGAGGUUGUGGGAGGAGCGAGGGAGGAGGAAAGGCAGGUUCAUGAUGGAGAGGCAGGGUUGUGGUGGGGGCGGGGGGGUGCCAAGUGUAGCAAGCAACAGAGGAUUGAGCAUCA
B8: chr8:35901500:35901501:-_ENSMUSG00000031529_ENSMUST00000033929|mus_mus|FALSE|FALSE (ssRNA)
RNA: GGGAGUUCUACAGUCCGACGAUCUAUAUAACAUGAUCUGUCUUUGUGUGUGGGACAGCCUGUUCCUCCUCCAAUUCCAUAAACAUACUGAUUGCUUUUUGAGGAGUUUUCAGCAAAGUAAAUUCCAGCUCCAAACAUCCCUCCCAACAGAGGAUUGAGCAUCA
B9: chr2:9728443:9728444:-_ENSG00000134308_ENST00000238081|hu_mus|motif|central (ssRNA)
RNA: GGGAGUUCUACAGUCCGACGAUCCUGCAUCUCCUUCUUGCUUAUAUCAAACGCCUCUUGGUAGGCUCCUUGGGAAUUUUCGGUUGUUUGUUUUCGAUCAUCGCCACAAGCUACUUCAGCAAGAUACCGGAAAUAAUCUCCCUUCAACAGAGGAUUGAGCAUCA
B10: 30602309_30602429_1961_3pUTR_ENSG00000107951_ENST00000263063|human|control|control (ssRNA)
RNA: GGGAGUUCUACAGUCCGACGAUCCGCCACACUCCACAGCUGAUGUUUUAAUAAAGUGCCACUGAGUAUCAGACUGAUCAAACUGAAAACAUCCCAGAACUUCAGACCAGGUUAAGGGGGCCAAUGAGAAGAUCAUGAAAAGUGCAACAGAGGAUUGAGCAUCA
B11: chr4:42003652:42003653:+_ENSG00000014824_ENST00000513699|hu_hu|motif|central (ssRNA)
RNA: GGGAGUUCUACAGUCCGACGAUCGGUACCAAUAUAUGGAUGACUACAGGGAACCAUGUUUGAAAAGCUUCCAAAUGUCACGGAAUUCUGCCACUCCUGGCGGUCGCUGGGAUUACAGGCCGCCGCCCUGCAUCGCAGACGGAGCAACAGAGGAUUGAGCAUCA
B12: 22790091_22790211_509_ncRNA_ENSMUSG00000026784_ENSMUST00000139472|mouse|control|control (ssRNA)
RNA: GGGAGUUCUACAGUCCGACGAUCAUGACUGGAGUUUGAUGAAGAAAGAACUGACUACUCAGACACCUGUCUCCCCACCGUGUGUGACACACACUAUAAGUCCCUCAGUAAUGAUGACAAUGUCUUGUAUCCUCUUCAUUUUUACAACAGAGGAUUGAGCAUCA
B13: chr2:202488911:202488912:-_ENSG00000155755_ENST00000286196|hu_mus|hu_hu_hu_mus_False|88_98 (ssRNA)
RNA: GGGAGUUCUACAGUCCGACGAUCAUUGAAACAUUUUCAUAAUAUUGAGAGAUGUUUUCAGCAUUAUGUAACAAAAGCUCAAUUGUAAAUACAUGUAUCUUAUAAAAAUACACUUAAAAACACGAGUGGGGAGCGCAGGCGCCACAACAGAGGAUUGAGCAUCA
B14: chr16:94690476:94690477:+_ENSMUSG00000040785_ENSMUST00000117648|mus_mus|motif|central (ssRNA)
RNA: GGGAGUUCUACAGUCCGACGAUCAGAAAUGUAAUGUAUUCAAGGUUCACAUGUCUGUAUUUGCCACUGCCUACAGGUCACGGAAAAUACCUAGUUUUUGAAUAGUUUCUAAUACAGUUAGCUUGUUUUCAGGCCACAUUACAACAACAGAGGAUUGAGCAUCA
B15: chr13:90237973:90237974:+_ENSMUSG00000012422_ENSMUST00000161568|mus_hu|FALSE|FALSE (ssRNA)
RNA: GGGAGUUCUACAGUCCGACGAUCAAGCACAGGUACAUAUAAGCAGCAAGAUUACAGUCAAUAGACUCUGAAAAUUGAAAAUGGCAGACAUAGCGAGGCCGGCGAUGCCGCAGCCACAUCACCCUUCCGGGGCUCAGGCGGAAGCAACAGAGGAUUGAGCAUCA
B16: chr1:163112212:163112213:-_ENSG00000143248_ENST00000313961|hu_hu|hu_hu_hu_mus_False|1_58 (ssRNA)
RNA: GGGAGUUCUACAGUCCGACGAUCUUUUAUUAUCAGUAAGAGUGAGUUACAUACUAGGCAAAGUAUUGGAUACAAUAUUCUAAAGAUAAACACUAUUGGUCCAGAAUUUAAAACUUUAUGAGCGAAGUGCUGGCACAGGAUUUACAACAGAGGAUUGAGCAUCA
B17: chr7:7679991:7679992:-_ENSG00000106399_ENST00000396682|hu_hu|hu_hu_hu_mus_False|48_88 (ssRNA)
RNA: GGGAGUUCUACAGUCCGACGAUCUGGGAUGAAUCUUUUCCAGCUUCCCUACGAAGCACACGGGCCGGUCGAUAUACUGUGGUAACAUGCCGGCGUUGACGCGCGCUUUGGGGAGCUGCAUUAUGUCCUCCAUGAUUCUGCCGCCAACAGAGGAUUGAGCAUCA
B18: chr9:56909451:56909452:+_ENSMUSG00000032290_ENSMUST00000034832|mus_hu|motif|central (ssRNA)
RNA: GGGAGUUCUACAGUCCGACGAUCCAUAAGUGCACACACACACACACACAGAAUGACAGAAAGGACUGGAAUACACGCCCGGCUUAUAAACGUGCUUGGCACUCAGGACGAUCUCUAGAAUAUGUAACUUGGUCAAGCUCUCUGCAACAGAGGAUUGAGCAUCA
B19: 62695852_62700603_289_3pUTR_ENSMUSG00000042211_ENSMUST00000048688|mouse|control|control (ssRNA)
RNA: GGGAGUUCUACAGUCCGACGAUCAGCUUCCGAGAGAGGCAUUCCAUGCACAUGAUGUCCUGUAGUGGCAGGUACCUGAAGAUAUGACAGAGCACUUCAUGUGACAGCUGGUUCAUGUAGUCCUUCUCUUCAUCGGCUGUCAUUCAACAGAGGAUUGAGCAUCA
B20: chr7:151048522:151048523:+_ENSG00000013374_ENST00000566856|hu_mus|hu_hu_hu_mus_True|58_78 (ssRNA)
RNA: GGGAGUUCUACAGUCCGACGAUCCUGUUUCUUAUUUAUUACGAUCUUGAUGUAAUUUUCUUGAAGUCCGAAAGUUUCAGCUAUUUUACACCUCAGGUCUCUACCAGUGACAUGCAAGCGGGUCUCCAACAAGCUUUUCUUAUCCAACAGAGGAUUGAGCAUCA
B21: chr14:78183846:78183847:+_ENSG00000119705_ENST00000557342|hu_hu|hu_hu_hu_mus_False|18_108 (ssRNA)
RNA: GGGAGUUCUACAGUCCGACGAUCUCUGUCUCAAAAAUCUUCAUCAGAUGUUUGAGCUCCGUGCAAAGCCUUUGCUCUUUGAGCUUGAACGUGGAUCUAUGGGAGGGAAAGCACUGUAUUUUCCUGUAAUUUUUUUUUUAAAGACAACAGAGGAUUGAGCAUCA
B22: chr1:220276048:220276049:+_ENSG00000067704_ENST00000302637|hu_hu|hu_hu_hu_mus_True|78_108 (ssRNA)
RNA: GGGAGUUCUACAGUCCGACGAUCGCAAACAGCUUCAUUGGCGGGAAUUGUCCAAGGUUGUGUGGUCCAAACUAAAACGCUAACAGGGGAUGAGGCAUCUGUAAGAGACUCCAACUUCGGAGGAGGUCUCAGGAGGGGGAAUCUCAACAGAGGAUUGAGCAUCA

Each binder was assayed against T1, UNK ZnF1-3 (assay: nsRBNS (natural sequence RNA bind-n-seq); RBNS binding buffer (assumed for nsRBNS): 25 mM Tris pH 7.5, 150 mM KCl, 3 mM MgCl2, 0.01% Triton X-100, 500 ug/ml BSA, 20 U/ml SUPERase-In, 4 C; UNK is unkempt and MSI1 is Musashi-1; names of the RNAs are library labels; protein concentration not given here; high values mean tight binding).
Work on B1 yielded a binding signal of 0.331 enrichment R. Work on B2 yielded a binding signal of 1.02 enrichment R. With B3 the binding signal was 1.13 enrichment R. For B4, the binding signal was 1.61 enrichment R. With B5 the binding signal was 1.27 enrichment R. B6 was tested, and the binding signal was 1.05 enrichment R. B7 gave a binding signal of 3.07 enrichment R. With B8 the binding signal was 1.03 enrichment R. Work on B9 yielded a binding signal of 0.873 enrichment R. B10 showed a binding signal of 2.32 enrichment R. Work on B11 yielded a binding signal of 1.6 enrichment R. B12 was tested, and the binding signal was 0.985 enrichment R. B13 was tested, and the binding signal was 0.63 enrichment R. B14 showed a binding signal of 0.656 enrichment R. Work on B15 yielded a binding signal of 1.37 enrichment R. B16 showed a binding signal of 1.29 enrichment R. Work on B17 yielded a binding signal of 0.421 enrichment R. Work on B18 yielded a binding signal of 1.4 enrichment R. For B19, the binding signal was 1.2 enrichment R. B20 gave a binding signal of 0.64 enrichment R. For B21, the binding signal was 1.24 enrichment R. Binder B22 has a binding signal of 1.64 enrichment R.
